Screen size: about 16,000 compounds; about 5,100 (32%) were called active. Not shown: some 25% with an inconclusive outcome. The list shows a part of the results. Unmarked numbers belong to inactive results. The call rests on the fitted dose curve; in most records, active means well fitted curve in the direction sought with a large enough effect; inconclusive means small, poorly fitted or top-dose-only effect, or effect the other way; inactive means no such curve, though single readings can be large or run the other way.
These compounds were tested against Cytochrome P450 3A4 (Homo sapiens) (UniProt P08684) (assay: Cytochrome panel assay with activity outcomes). Details: recombinant CYP, pro-luciferin dealkylation, luminescence, p450-cyp3a4; series mostly up to 57.1 µM; activity, negative = inhibition: at the top concentration.
Chain of Cytochrome P450 3A4 (Homo sapiens) (P08684 whole entry, looked up): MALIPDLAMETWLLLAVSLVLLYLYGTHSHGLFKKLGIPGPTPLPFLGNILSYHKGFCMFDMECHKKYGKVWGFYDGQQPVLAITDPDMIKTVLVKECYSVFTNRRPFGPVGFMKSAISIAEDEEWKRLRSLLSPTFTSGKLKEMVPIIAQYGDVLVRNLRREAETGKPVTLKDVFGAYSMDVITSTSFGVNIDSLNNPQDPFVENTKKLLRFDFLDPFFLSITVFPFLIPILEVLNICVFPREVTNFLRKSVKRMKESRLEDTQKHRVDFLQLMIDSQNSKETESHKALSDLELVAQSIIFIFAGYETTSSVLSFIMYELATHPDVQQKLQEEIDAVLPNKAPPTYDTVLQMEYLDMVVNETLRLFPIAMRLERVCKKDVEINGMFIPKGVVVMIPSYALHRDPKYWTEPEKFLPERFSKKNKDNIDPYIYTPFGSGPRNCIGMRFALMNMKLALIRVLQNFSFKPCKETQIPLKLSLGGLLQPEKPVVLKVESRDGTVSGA
On the % scale 0 is the no-effect control and ±100 the full control effect.

Structure (SMILES) | activity, negative = inhibition | AC50
CCn1c(CSCc2ccc(C)cc2)nnc1SCC(=O)NCc1ccccc1 |  | 7.94 µM (active)
O=C(/C=C/c1cc2c(cc1Br)OCO2)NCc1ccc(Cl)cc1 |  | 2.51 µM (active)
Cc1cccc(-n2c(Cn3nc(C)c([N+](=O)[O-])c3C)n[nH]c2=S)c1 | -17% [at 2.29 µM] | 
Cc1nc2c(O)cccc2c(=O)[nH]1 | -15.4% | 
Clc1ccc(-c2nnc(-c3ccco3)o2)cc1 | 1.16% [at 11.4 µM] | 
O=C(Nc1cccc(F)c1)N1CCCC2(CCN(C(=O)c3cc(C(F)(F)F)cc(C(F)(F)F)c3)CC2)C1 |  | 12.6 µM (active)
COc1cc(C)ccc1OCCOc1cc(C)ccc1Cl | 5.86% [at 2.29 µM] | 
CNc1nc(-c2ccc(N(C)C)cc2)nc2ccccc12 |  | 15.8 µM (active)
Cc1ccc(-c2csc(C(C#N)=C3CCCC3)n2)cc1 |  | 20 µM (active)
O=C(c1cnccn1)N1CCC2(CC1)CN(Cc1cc(C(F)(F)F)cc(C(F)(F)F)c1)C2 | -23.4% | 
CC1(CCC(=O)OC2CCCCC2)OCCO1 | -7.62% [at 11.4 µM] | 
O=C(NCCN1CCCCC1)c1ccc(I)cc1 | -0.633% | 
CCOC(=O)N/N=C1/C[C@@H](O)[C@@H](O)[C@@H]2[C@@H]3C(=O)N(C(C)(C)C)C(=O)[C@H]3CC[C@H]12 | -10.6% [at 11.4 µM] | 
NCCNC(=S)S | -20.2% [at 11.4 µM] | 
FC(F)(F)c1cc(CN2CCCC3(CCNCC3)C2)cc(C(F)(F)F)c1 |  | 7.94 µM (active)
C=CCNC(=O)/C(=C\c1ccc2c(c1)OCO2)NC(=O)c1ccc(Br)cc1 |  | 0.447 µM (active)
CCCCNC(=O)C1CC(=O)N(CCC(C)C)C1 (stereo not drawn) | 0.276% [at 11.4 µM] | 
Cc1ccc(OC(=O)c2cccc(C(=O)Oc3ccc(C)cc3)n2)cc1 | 6.37% [at 11.4 µM] | 
CCCCCOc1ccc(NC(=O)C(=O)NCCC2=CCCCC2)cc1 | 3.45% | 
O=C(NC(Cc1ccccc1)C(=O)O)/C(=C\c1ccco1)NC(=O)c1ccc(Br)cc1 (stereo not drawn) | 17% | 
C=CCSc1nnc(-c2cc3c(-c4ccccc4)nn(C)c3s2)n1C |  | 1.58 µM (active)
Cc1ccccc1NC(=O)c1cnc(Nc2nc3ccccc3s2)nc1C | -7.53% | 
OCCCN=C1CCCCC1 | -15.7% [at 11.4 µM] | 
CC(=O)c1ccc(NC(=O)C2(c3ccccc3)CCOCC2)cc1 | -28.3% | 
CC(=O)OC[C@@H]1O[C@H](C/C=N\O[C@@H](C)c2cc(-c3c(C)cc(C)cc3C)no2)C=C[C@@H]1OC(C)=O |  | 3.16 µM (active)

Structure (SMILES) | activity, negative = inhibition | AC50
COc1cccc(-c2cncnc2N(C)Cc2ccco2)c1 |  | 2.51 µM (active)
COCC(=O)N1CCC2(CC1)CCN(c1cccc(-c3ccccc3)c1)CC2 | -2.88% | 
O=C(NC1CCCCC1)C(c1cccs1)N(C(=O)C(F)(F)F)c1ccccc1 (stereo not drawn) |  | 7.08 µM (active)
CC(=O)NNC(=O)CCC(=O)Nc1ccccc1 | 6.14% [at 2.29 µM] | 
CCOC(=O)C[n+]1c(C)sc2ccc(OC)cc21 |  | 3.55 µM (active)
CCOC(=O)N/N=C1/C[C@@H](O)[C@@H](O)[C@@H]2[C@@H]3C(=O)N(Cc4ccc5c(c4)OCO5)C(=O)[C@H]3CC[C@@H]12 |  | 3.98 µM (active)
N#Cc1cccc(-c2nc(N3CCNCC3)c3ccccc3n2)c1 |  | 31.6 µM (active)
CN(C)[C@@H]1C(=O)C(C(N)=O)=C(O)[C@]2(O)C(=O)C3=C(O)c4c(O)ccc(Cl)c4[C@H](O)[C@H]3C[C@@H]12 |  | inactive
CNC(=O)c1nnn(Cc2ccccc2)c1NC(=O)C(F)(F)F | 11.1% | 
C/C(CCN1CCCc2nc(C)c(C)cc21)=N\OC[C@@H](O)COCc1ccco1 |  | 3.98 µM (active)
O=C(c1cnccn1)N1CCC2(CC1)CN(Cc1nccs1)C2 | 3.93% | 
CCOC(=O)N1CCN(C(=O)C(C)SCc2ccccc2)CC1 (stereo not drawn) | -12.5% | 
CCOC(=O)Cn1c(=O)oc2cc(S(=O)(=O)NCCc3ccc(OCC)c(OCC)c3)ccc21 |  | 12.6 µM (active)
Cc1cc(C(=O)N/N=C/c2cccc(OC(=O)c3ccco3)c2)n[nH]1 | 7.86% [at 2.29 µM] | 
COc1ccc(C(=O)Nc2cc(Cl)ccc2OC(=O)c2ccc(OC)cc2)cc1 |  | 22.4 µM (active)
Cc1onc(-c2ccccc2Cl)c1C(=O)NCC(=O)O | -12.3% | 
N#Cc1cccc(NC(=O)N2CCCC3(CCN(C(=O)c4ccco4)CC3)C2)c1 |  | 5.01 µM (active)
CCc1cccc(N(C)C(N)=Nc2cccc3ccccc23)c1 | -18% | 
CN(C)S(=O)(=O)Oc1ccsc1C(=O)Nc1cccc(Cl)c1 |  | 10 µM (active)
CCc1cc2cc(C)c(C)cc2nc1SCC(=O)NNC(=O)c1ccco1 |  | 8.91 µM (active)
Cc1ccc(C)c(NC(=S)N(CCc2nc3cc(C)c(C)cc3[nH]2)Cc2cccnc2)c1 |  | 2.51 µM (active)
O=c1c(-c2nc3ccccc3s2)cccn1Cc1ccccc1 |  | 17.8 µM (active)
CCOc1ccc(CCNC(=O)C2CCN(S(=O)(=O)CC)CC2)cc1OCC |  | 7.08 µM (active)
Cc1cc2c(cc1C)NC1=C(N2)O[C@H](c2c[nH]c3ccc(COc4ccccc4)cc23)C1=O |  | 3.98 µM (active)
Cc1cc(C)c(S(=O)(=O)N2CCN(c3ccc([N+](=O)[O-])c(NCc4ccco4)c3)CC2)c(C)c1 |  | 7.08 µM (active)

Structure (SMILES) | activity, negative = inhibition | AC50
O=C(Nc1nc(-c2ccccc2)cs1)c1cccc([N+](=O)[O-])c1 |  | 10 µM (active)
CCOC(=O)c1c(NC(=O)c2c(C)noc2C)sc2c1CCCCC2 | -8.22% | 
Cc1ccc(NC(=O)N(Cc2ccco2)C(C)c2ccco2)cc1C (stereo not drawn) |  | 3.16 µM (active)
CN(C)CC(O)COc1ccc(C(C)(C)c2ccc(OCC(O)CN(C)C)cc2)cc1 (stereo not drawn) | 0.345% | 
Nc1nc(CSc2nnnn2-c2ccc(Cl)cc2)nc(N2CCOCC2)n1 |  | 3.98 µM (active)
Cc1nn(CC(=O)NCCN2CCOCC2)c(C)c1[N+](=O)[O-] | -13.5% | 
Clc1ccccc1C(Nc1ncccn1)Nc1ncccn1 | 4.33% [at 11.4 µM] | 
S=C(NCCSCc1c(Cl)cccc1Cl)Nc1ccccc1 |  | 7.08 µM (active)
CCS(=O)(=O)c1ccc(O)c(NC(=O)Nc2ccccc2)c1 | -25.1% | 
Cc1cccc(NC(=O)c2cccc(N3C(=O)C4C5CCC(C5)C4C3=O)c2)c1C (stereo not drawn) |  | 11.2 µM (active)
CCSc1nnc(NC(=O)Cc2ccccc2OC)s1 | -9.72% | 
CSc1nsc(/C=C/Nc2ccc(Cl)cc2)c1C#N |  | 8.91 µM (active)
CCC(C)n1c(NC(=O)c2ccccc2)c(C#N)c2nc3ccccc3nc21 (stereo not drawn) | -17% | 
Nc1ccc(N(c2ccccc2)c2ccc(N)cc2)cc1 |  | 1.78 µM (active)
COc1cccc(C(=O)Nc2nc3c(s2)CN(C)CC3)c1 | 12.5% | 
C[N+]1(CCCC[N+]2(C)CCCCCCC2)CCCCCCC1 | 6.39% [at 11.4 µM] | 
O=[N+]([O-])/C=C\c1cc2ccccc2[nH]1 | -22.3% [at 11.4 µM] | 
CN1CCc2c(c3c(n2C)CCN(C)[C@H]3c2ccccc2F)[C@@H]1c1ccccc1F |  | 7.94 µM (active)
CC1(C)Cc2c(sc3c2C(=O)N(c2ccccc2)C2=NCCN23)CS1 | -23.7% | 
COC(=O)c1sccc1NC(=O)CSc1ccccc1NS(=O)(=O)c1ccc(Cl)cc1 |  | 3.55 µM (active)
CC(C)(C)c1onc(OCP(=O)(O)O)c1C[C@@H](N)C(=O)O | -6.88% | 
Cc1ccc(C(c2nnnn2CC2CCCO2)N2CCN(C(=O)c3ccco3)CC2)cc1 (stereo not drawn) |  | 3.55 µM (active)
COC(=O)C/C=C\[C@H](C)[C@H](CO)NS(=O)(=O)c1ccc(C)cc1 | -5.02% [at 11.4 µM] | 
COc1ccc(-n2nnnc2-c2cn(C)nc2C(F)(F)F)cc1 | 27.5% | 
CCCC[C@@H]1C[C@H]1C(NC(=O)Cc1ccccc1)c1ccc(Cl)cc1 (stereo partly drawn) |  | 2.51 µM (active)

Structure (SMILES) | activity, negative = inhibition | AC50
CCCCN(CC)Cc1ccc(CNC(=O)Nc2ccc(OC)cc2OC)o1 |  | 22.4 µM (active)
N=C(N)CCNC(=O)[C@@H]1CCC(N)=N1 | -7.02% [at 11.4 µM] | 
O=C(O)CCCCCNC(=O)c1ccncc1 | -1.26% | 
COc1cccc(NC(=S)N(CCc2nc3cc(C)c(C)cc3[nH]2)Cc2cccnc2)c1 |  | 2.51 µM (active)
CC1(CCC#N)N=C(SCCC#N)N(c2ccccc2)C1=O (stereo not drawn) | 4.2% | 
N[C@@H](CSS(=O)(=O)O)C(=O)O | -15.1% | 
COc1ccc(C(=O)N/N=C2/C(=O)c3c(C)cc(C)cc3CC2(C)C)cc1 |  | 3.16 µM (active)
CCn1c(-c2nonc2NC(=O)c2ccccc2)nc2ccccc21 |  | 3.16 µM (active)
CCc1ccc2c(c1)c(N=NC1=NC(=O)CS1)c(O)n2CC | -22.3% | 
CN(C)Cc1cc(Cl)c(O)c(CN(C)C)c1 | -5.94% [at 11.4 µM] | 
O=C(CON1C(=O)c2ccccc2C1=O)c1ccccc1 | -17.5% [at 11.4 µM] | 
CN(C)c1ccc(-c2noc(C3CCN(S(=O)(=O)c4cccc(C(=O)O)c4)CC3)n2)cc1 | -21.2% | 
CCOC(=O)C1=C2SCC(=O)N2C(N)=C(C#N)C1 | -0.332% | 
CN1CCN(c2ccc([N+](=O)[O-])cc2NC(=O)c2ccccc2Cl)CC1 | 13% | 
O=C(O)/C=C\C(=O)Nc1ncn[nH]1 | -3.91% [at 11.4 µM] | 
Cc1noc(C)c1-c1cncnc1N1CCN(C)CC1 |  | 12.6 µM (active)
CON(C)C(=O)c1nnc2c(n1)[nH]c1ccccc12 | -23% [at 11.4 µM] | 
CO/N=C\c1ccc(C(=O)N2[C@H](c3ccc(C)cc3)[C@@H](C)CC[C@H]2C(=O)OC)cc1 |  | 3.16 µM (active)
CN(Cc1ccco1)c1ncncc1-c1cccnc1 |  | 2.51 µM (active)
CO[C@@H]1COC(=O)[C@H](COCc2ccccc2)NC(=O)C/C=C\[C@@H](C)[C@H](OC)COC(=O)[C@H](COCc2ccccc2)NC(=O)C/C=C\[C@H]1C | -6.81% [at 11.4 µM] | 
Nc1nc(N)nc(CCCc2nc(N)nc(N)n2)n1 | -12.5% [at 11.4 µM] | 
COC(=O)[C@@]1(Cc2ccccc2)[C@H]2c3cc(C(=O)N(C)C)n(Cc4c(CO)[nH]cc(C)c4=O)c3C[C@H]2CN1C(=O)c1ccccc1 |  | 1.58 µM (active)
COc1ccc(O[C@H]2C=C[C@@H](c3ccccc3)O[C@H]2COC(=O)CC/C(C)=N\OC[C@@H](O)[C@H]2O[C@H]3OC(C)(C)O[C@H]3[C@@H]2O)cc1 |  | 3.98 µM (active)
